Assay results as given in publication PMC11102866, “Nucleosome-bound NR5A2 structure reveals pioneer factor mechanism by DNA minor groove anchor competition”.
Changes are numbered by the printed parent chain. In names and notes the source's numbering stands.

B1: 65 (nucleosome)
DNA 1: ATCCTGGAGAATCCCGGTGCCGAGGCCGCTCAATTGGTCGTAGACAGCTCTAGCACCGCTTAAACGCTCAAGGCCACTGTCCCCCGCGTTTTAACCGCCAAGGGGATTACTCCCTAGTCTCCAGGCACGTGTCAGATATATACATCCTGTGAT
DNA 2: ATCACAGGATGTATATATCTGACACGTGCCTGGAGACTAGGGAGTAATCCCCTTGGCGGTTAAAACGCGGGGGACAGTGGCCTTGAGCGTTTAAGCGGTGCTAGAGCTGTCTACGACCAATTGAGCGGCCTCGGCACCGGGATTCTCCAGGAT
modifications: reconstituted with mouse histones H2A, H2B, H3.3 and H4
B2: 68 (nucleosome)
DNA 1: B1 DNA 1 with T68A, A70G, A71T, G72C, G73A, C74A, C75G, A76G, T78C, G79A
DNA 2: B1 DNA 2 with C75T, A76G, T78C, G79C, G80T, C81T, C82G, T83A, T84C, A86T
modifications: reconstituted with mouse histones H2A, H2B, H3.3 and H4
B3: 71 (nucleosome)
DNA 1: B1 DNA 1 with T68A, A70G, A71T, G72A, G73C, C74T, C77A, T78G, T80C, C82A
DNA 2: B1 DNA 2 with G72T, A74G, A76C, G77T, G80A, C81G, C82T, T83A, T84C, A86T
modifications: reconstituted with mouse histones H2A, H2B, H3.3 and H4
B4: 61 (nucleosome)
DNA 1: ATCCTGGAGAATCCCGGTGCCGAGGCCGCTCAATTGGTCGTAGACAGCTCTAGCACCGCTTAATCAAGGCCACGCGCTGTCCCCCGCGTTTTAACCGCCAAGGGGATTACTCCCTAGTCTCCAGGCACGTGTCAGATATATACATCCTGTGAT
DNA 2: ATCACAGGATGTATATATCTGACACGTGCCTGGAGACTAGGGAGTAATCCCCTTGGCGGTTAAAACGCGGGGGACAGCGCGTGGCCTTGATTAAGCGGTGCTAGAGCTGTCTACGACCAATTGAGCGGCCTCGGCACCGGGATTCTCCAGGAT
modifications: reconstituted with mouse histones H2A, H2B, H3.3 and H4
B5: 67 (nucleosome)
DNA 1: B1 DNA 1 with T68A, A70T, A71C, G72A, G73A, C74G, C75G, A76C, T78A
DNA 2: B1 DNA 2 with A76T, T78G, G79C, G80C, C81T, C82T, T83G, T84A, A86T
modifications: reconstituted with mouse histones H2A, H2B, H3.3 and H4
B6: 64 (nucleosome)
DNA 1: B1 DNA 1 with C67T, T68C, C69A, A71G, G73C, C75A, A76G
DNA 2: B1 DNA 2 with T78C, G79T, C81G, T83C, G85T, A86G, G87A
modifications: reconstituted with mouse histones H2A, H2B, H3.3 and H4
B7: 63 (nucleosome)
DNA 1: B1 DNA 1 with G66T, T68A, C69A, A70G, A71G, G72C, G73C, C74A, A76G
DNA 2: B4 DNA 2 with C80T, T82G, G83C, G84C, C85T, C86T, T87G, T88A, A90T
modifications: reconstituted with mouse histones H2A, H2B, H3.3 and H4
B8: 66 (nucleosome)
DNA 1: B1 DNA 1 with T68A, C69T, A70C, G72A, C74G, A76C, C77A
DNA 2: B1 DNA 2 with G77T, T78G, G80C, C82T, T84G, G85A, A86T
modifications: reconstituted with mouse histones H2A, H2B, H3.3 and H4
B9: 62 (nucleosome)
DNA 1: B4 DNA 1 with T64A, C65T, A66C, G68A, C70G, A72C, C73A
DNA 2: B4 DNA 2 with G81T, T82G, G84C, C86T, T88G, G89A, A90T
modifications: reconstituted with mouse histones H2A, H2B, H3.3 and H4
B10: 8 (nucleosome)
DNA 1: ATCCTGGAGATCAAGGCCACCGAGGCCGCTCAATTGGTCGTAGACAGCTCTAGCACCGCTTAAACGCACGTACGCGCTGTCCCCCGCGTTTTAACCGCCAAGGGGATTACTCCCTAGTCTCCAGGCACGTGTCAGATATATACATCCTGTGAT
DNA 2: ATCACAGGATGTATATATCTGACACGTGCCTGGAGACTAGGGAGTAATCCCCTTGGCGGTTAAAACGCGGGGGACAGCGCGTACGTGCGTTTAAGCGGTGCTAGAGCTGTCTACGACCAATTGAGCGGCCTCGGTGGCCTTGATCTCCAGGAT
modifications: reconstituted with mouse histones H2A, H2B, H3.3 and H4
B11: 9 (nucleosome)
DNA 1: B10 DNA 1 with T11A, C12T, A13C, G15A, C17G, A19C, C20A
DNA 2: B10 DNA 2 with G134T, T135G, G137C, C139T, T141G, G142A, A143T
modifications: reconstituted with mouse histones H2A, H2B, H3.3 and H4
B12: 69 (nucleosome)
DNA 1: ATCCTGGAGAATCCCGGTGCCGAGGCCGCTCAATTGGTCGTAGACAGCTCTAGCACCGCTTAAACGCACGTTCAAGGCCACCCCCGCGTTTTAACCGCCAAGGGGATTACTCCCTAGTCTCCAGGCACGTGTCAGATATATACATCCTGTGAT
DNA 2: ATCACAGGATGTATATATCTGACACGTGCCTGGAGACTAGGGAGTAATCCCCTTGGCGGTTAAAACGCGGGGGTGGCCTTGAACGTGCGTTTAAGCGGTGCTAGAGCTGTCTACGACCAATTGAGCGGCCTCGGCACCGGGATTCTCCAGGAT
modifications: reconstituted with mouse histones H2A, H2B, H3.3 and H4
B13: 70 (nucleosome)
DNA 1: B12 DNA 1 with T72A, C73T, A74C, G76A, C78G, A80C, C81A
DNA 2: B12 DNA 2 with G73T, T74G, G76C, C78T, T80G, G81A, A82T
modifications: reconstituted with mouse histones H2A, H2B, H3.3 and H4
B14: 73 (nucleosome)
DNA 1: B12 DNA 1 with T72A, A74G, A75C, G76T, G77C, C78A, C79A, A80G, C81G, C84A
DNA 2: B12 DNA 2 with G70T, G73C, T74C, G75T, G76T, C77G, C78A, T79G, T80C, A82T
modifications: reconstituted with mouse histones H2A, H2B, H3.3 and H4
B15: 72 (nucleosome)
DNA 1: B12 DNA 1 with T72A, A74G, A75T, G76C, G77A, C78A, C79G, A80G, C83A
DNA 2: B12 DNA 2 with G71T, T74C, G75C, G76T, C77T, C78G, T79A, T80C, A82T
modifications: reconstituted with mouse histones H2A, H2B, H3.3 and H4

Assays:
[1] = biological target: NR5A2 wild type;histone octamer (Homo sapiens;, UniProt O00482;C0HKE1;Q6ZWY9;P84244;P62806 1-541;2-130;2-126;2-136;2-103, |); experiment: SeEN-seq (EMSA of nucleosome library followed by sequencing); 0.8 uM human NR5A2; 20 mM Tris-HCl pH 7.5, 120 mM NaCl, 1 mM MgCl2, 10 uM ZnCl2, 1 mM DTT, 100 ug/ml BSA, room temperature, 30 min; 0.1 uM nucleosome library; high values mean tight binding
[2] = biological target: mouse Nr5a2 wild type;histone octamer (Mus musculus;, UniProt P45448;C0HKE1;Q6ZWY9;P84244;P62806 1-560;2-130;2-126;2-136;2-103, |); experiment: SeEN-seq (EMSA of nucleosome library followed by sequencing); 1.2 uM mouse Nr5a2; 20 mM Tris-HCl pH 7.5, 120 mM NaCl, 1 mM MgCl2, 10 uM ZnCl2, 1 mM DTT, 100 ug/ml BSA, room temperature, 30 min; 0.1 uM nucleosome library; high values mean tight binding

Binder	binding signal [1]	binding signal [2]
B1	0.891 log2 enrichment (bound/unbound, relative to Widom 601)	1.14 log2 enrichment (bound/unbound, relative to Widom 601)
B2	0.625 log2 enrichment (bound/unbound, relative to Widom 601)	0.543 log2 enrichment (bound/unbound, relative to Widom 601)
B3	1.13 log2 enrichment (bound/unbound, relative to Widom 601)	1.45 log2 enrichment (bound/unbound, relative to Widom 601)
B4	0.699 log2 enrichment (bound/unbound, relative to Widom 601)	0.779 log2 enrichment (bound/unbound, relative to Widom 601)
B5	0.806 log2 enrichment (bound/unbound, relative to Widom 601)	0.96 log2 enrichment (bound/unbound, relative to Widom 601)
B6	0.83 log2 enrichment (bound/unbound, relative to Widom 601)	0.992 log2 enrichment (bound/unbound, relative to Widom 601)
B7	1.09 log2 enrichment (bound/unbound, relative to Widom 601)	1.1 log2 enrichment (bound/unbound, relative to Widom 601)
B8	1.05 log2 enrichment (bound/unbound, relative to Widom 601)	1.15 log2 enrichment (bound/unbound, relative to Widom 601)
B9	1.24 log2 enrichment (bound/unbound, relative to Widom 601)	1.27 log2 enrichment (bound/unbound, relative to Widom 601)
B10	2.08 log2 enrichment (bound/unbound, relative to Widom 601)	1.69 log2 enrichment (bound/unbound, relative to Widom 601)
B11	3.63 log2 enrichment (bound/unbound, relative to Widom 601)	3.37 log2 enrichment (bound/unbound, relative to Widom 601)
B12	0.77 log2 enrichment (bound/unbound, relative to Widom 601)	0.872 log2 enrichment (bound/unbound, relative to Widom 601)
B13	1.27 log2 enrichment (bound/unbound, relative to Widom 601)	1.51 log2 enrichment (bound/unbound, relative to Widom 601)
B14	1.28 log2 enrichment (bound/unbound, relative to Widom 601)	1.51 log2 enrichment (bound/unbound, relative to Widom 601)
B15	1 log2 enrichment (bound/unbound, relative to Widom 601)	1.27 log2 enrichment (bound/unbound, relative to Widom 601)
